Reference: PubChem BioAssay
Records with an inconclusive call do not appear. The source made the active and inactive calls.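 The calls were made as follows: active = cell viability at or below a set limit in both duplicate runs, the limit being the all-compound median minus 4 SD (cut at about 23% in these data, passing the limit was not always enough); inconclusive = no clear call, values can overlap the other calls; inactive = the rest.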

Assay: viability of HCT116 without oncogenic beta-catenin – human colon tumor cells, pilot screen (AID 823);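 also: 0% = wells killed by 20 µM Hyamine and 100% = untreated DMSO cell wells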
Settings: HCT116 beta-catenin knockout viability, CellTiter-Glo, 60 h; at 10 µM; hits give low values

| Structure (SMILES) | viability |
| --- | --- |
| CCCCn1c(CNC(=O)c2cccs2)nc2ccccc21 | 101% (inactive) |
| COC(=O)C1=C(C)NC(=O)CC1c1cccc(Cl)c1Cl (configuration not stated) | 103% (inactive) |
| Cn1c(Cn2c(=O)sc3ccccc32)nnc1SCC(=O)NCCc1ccccc1 | 100% (inactive) |
| Cc1ccccc1S(=O)(=O)Cc1ccc(C(=O)N2CCN(C3CCCCC3)CC2)o1 | 95.1% (inactive) |
| Cn1c(C(=O)NC2CCCCC2)cc2c(=O)n(C)c3ccccc3c21 | 88% (inactive) |
| O=c1oc(-c2cccs2)nc2sc3c(c12)CCCCC3 | 89% (inactive) |
| CN(C)C(=O)N1CCC(C(=O)NCc2ccc(F)cc2)CC1 | 104% (inactive) |
| Cc1cc(Nc2c(C)cccc2C)n2nc(C)nc2n1 | 104% (inactive) |
| O=C1CC(Nc2ccc(N3CCOCC3)cc2)C(=O)N1c1ccccc1F (configuration not stated) | 110% (inactive) |
| COc1cc(NC(=O)c2cc(C(C)C)on2)cc(OC)c1OC | 95.2% (inactive) |
| CN(C)CCNC(=O)c1ccc2c(c1)N(Cc1ccc(F)cc1)CCS2 | 47.8% (inactive) |
| c1ccc2c(c1)nc1n2CCN1CCNC1CCCCC1 | 94.2% (inactive) |
| COC(=O)c1ccsc1NC(=O)C1=COCCO1 | 106% (inactive) |
| c1coc(-c2nc(-c3ccco3)c(-c3ccco3)nc2-c2ccco2)c1 | 97.6% (inactive) |
| COc1cc2c(cc1OC)CN(C(=O)C(C)(C)C)CC2 | 105% (inactive) |
| CCOCN(C(=O)Cn1c(CO)nc2ccccc21)c1c(C)cccc1CC | 89.4% (inactive) |
| CC(C)OC(=O)c1nnc(Cc2ccc(F)cc2)o1 | 113% (inactive) |
